Laboratory results taken from PubChem BioAssay (Tox21).
Inconclusive results are not listed. A call without a number means that no potency is given here. Values without a mark were called inactive. Activity calls are given as the source filed them. Unless noted, calls come from the whole dose curve.

assay: qHTS assay to identify small molecule agonists of the progesterone receptor (PR) signaling pathway - cell viability counter screen (AID 1346799); conditions: PR-UAS-bla HEK293T viability, CellTiter-Glo luminescence, 16 h; series mostly up to 92.4 µM; note: nearly all actives have a fitted effect of over 45% in size; note: potency is the fitted concentration of half-maximal effect
Method in brief: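 Using the same plates as the PR reporter screen, HEK293T PR-UAS-bla cells received compounds for 16 hr at 37C and were then lysed with CellTiter-Glo; luminescence was read 30 min later at room temperature.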

| Structure (SMILES) | Potency | activity change, negative = cytotoxicity |
| --- | --- | --- |
| CCC(=O)O[C@]1(C(=O)CCl)[C@@H](C)C[C@H]2[C@@H]3CCC4=CC(=O)C=C[C@]4(C)[C@@]3(F)[C@@H](O)C[C@@]21C | inactive | – |
| Nc1cccc(S(=O)(=O)c2cccc(N)c2)c1 | inactive | – |
| O=CC1CC=CCC1 (stereo not given) | inactive | – |
| CN(C)CCN(Cc1ccsc1)c1ccccn1 | inactive | – |
| Brc1c2ccccc2c(Br)c2ccccc12 | – | 18.6% [at 8.39 µM] |
| COC(C)OC | inactive | – |
| O=[N+]([O-])c1ccc(NCCO)c(OCCO)c1 | inactive | – |
| CCCCCC[C@@H](O)C/C=C\CCCCCCCC(=O)OC | inactive | – |
| COc1ccc2cccc(CCNC(C)=O)c2c1 | inactive | – |
| OC(C#CCN1CCCC1)(c1ccccc1)c1ccccc1 | inactive | – |
| CC(C)(C)Cl | inactive | – |
| CCN(CC)CCNc1ccc(CNC=O)c2sc3ccc(OC)cc3c(=O)c12 | 27.3 µM (active) | – |
| CCOC(=O)C(F)(F)F | inactive | – |
| CC(=O)c1cccc([N+](=O)[O-])c1 | inactive | – |
| COc1ccc(C(=O)N2CCN(CC(=O)N3CCOCC3)CC2)cc1 | inactive | – |
| O=C(O)CNCC(=O)O | – | 20.3% [at 8.39 µM] |
| O=C(O)c1ccc(S(=O)(=O)O)cc1C(=O)O | inactive | – |
| CCCn1cnc2c1c(=O)n(CCCCC(C)=O)c(=O)n2C | inactive | – |

| Structure (SMILES) | Potency | activity change, negative = cytotoxicity |
| --- | --- | --- |
| CCCCCCCCCCCC(=O)OC[C@@H](O)[C@H]1OC[C@H](OCCO)[C@H]1OCCO | inactive | – |
| O=C1OC(CN2CCOCC2)CN1/N=C/c1ccc([N+](=O)[O-])o1 (stereo not given) | inactive | – |
| Nc1ccc(N)c2c1C(=O)c1ccccc1C2=O | inactive | – |
| CN(C)c1ccc(C(c2ccccc2)c2ccc(N(C)C)cc2)cc1 | inactive | – |
| OC[C@H]1O[C@@H](OCCc2ccc(O)cc2)[C@H](O)[C@@H](O)[C@@H]1O | inactive | – |
| O=C(O)c1ccccc1Cl | inactive | – |
| COC(=O)c1ccc(I)cc1S(=O)(=O)NC(=O)Nc1nc(C)nc(OC)n1 | inactive | – |
| CN1CCN(C(c2ccccc2)c2ccccc2)CC1 | inactive | – |
| C[Si](C)(CCCN)O[Si](C)(C)CCCN | inactive | – |
| C=C(C)C(=O)OCCO | inactive | – |
| COc1cc(Cl)ccc1Oc1ccc(Cl)cc1Cl | inactive | – |
| CCOC(=O)Cc1cccc2ccccc12 | inactive | – |
| CCOc1ccc(O)cc1 | inactive | – |
| O=C(O)c1ccc(-n2nc(-c3ccccc3O)nc2-c2ccccc2O)cc1 | inactive | – |
| O=C1[C@H]2CCCC[C@H]2C(=O)N1CCCCN1CCN(c2nsc3ccccc23)CC1 | inactive | – |
| C[N+]1(C)CCC(OC(=O)C(O)(c2ccccc2)C2CCCC2)C1 (stereo not given) | inactive | – |
| O=C(CS)Nc1ccccc1 | inactive | – |

assay: qHTS assay to identify small molecule antagonists of the TGF-beta/Smad signaling pathway - cell viability counter screen (AID 1346824; active = well fitted cell-killing curve with a large enough effect in the repeat runs; note: nearly all actives have a fitted effect of over 50% in size); conditions: SBE-bla HEK293T viability, CellTiter-Glo luminescence; series mostly up to 76.8 µM
Method in brief: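 SBE-bla HEK 293T cells, incubated overnight, then compound plus 0.25 ng/mL TGF-beta1 (stock added) for 5 hr at 37 C. Viability was read in the same wells by CellTiter-Glo luminescence after 30 min at room temperature.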

| Structure (SMILES) | Potency | viability change, negative = cytotoxic |
| --- | --- | --- |
| CCC(=O)O[C@]1(C(=O)CCl)[C@@H](C)C[C@H]2[C@@H]3CCC4=CC(=O)C=C[C@]4(C)[C@@]3(F)[C@@H](O)C[C@@]21C | inactive | – |
| Nc1cccc(S(=O)(=O)c2cccc(N)c2)c1 | inactive | – |
| O=CC1CC=CCC1 (stereo not given) | inactive | – |
| CN(C)CCN(Cc1ccsc1)c1ccccn1 | inactive | – |
| Brc1c2ccccc2c(Br)c2ccccc12 | – | 16.5% [at 6.97 µM] |
| COC(C)OC | inactive | – |
| O=[N+]([O-])c1ccc(NCCO)c(OCCO)c1 | inactive | – |
| CCCCCC[C@@H](O)C/C=C\CCCCCCCC(=O)OC | inactive | – |
| COc1ccc2cccc(CCNC(C)=O)c2c1 | inactive | – |
| OC(C#CCN1CCCC1)(c1ccccc1)c1ccccc1 | inactive | – |
| CC(C)(C)Cl | inactive | – |
| CCN(CC)CCNc1ccc(CNC=O)c2sc3ccc(OC)cc3c(=O)c12 | inactive | – |
| CCOC(=O)C(F)(F)F | inactive | – |
| CC(=O)c1cccc([N+](=O)[O-])c1 | inactive | – |
| COc1ccc(C(=O)N2CCN(CC(=O)N3CCOCC3)CC2)cc1 | inactive | – |
| O=C(O)CNCC(=O)O | – | 10.5% [at 6.97 µM] |
| O=C(O)c1ccc(S(=O)(=O)O)cc1C(=O)O | inactive | – |
| CCCn1cnc2c1c(=O)n(CCCCC(C)=O)c(=O)n2C | inactive | – |

| Structure (SMILES) | Potency | viability change, negative = cytotoxic |
| --- | --- | --- |
| CCCCCCCCCCCC(=O)OC[C@@H](O)[C@H]1OC[C@H](OCCO)[C@H]1OCCO | inactive | – |
| O=C1OC(CN2CCOCC2)CN1/N=C/c1ccc([N+](=O)[O-])o1 (stereo not given) | inactive | – |
| Nc1ccc(N)c2c1C(=O)c1ccccc1C2=O | inactive | – |
| CN(C)c1ccc(C(c2ccccc2)c2ccc(N(C)C)cc2)cc1 | inactive | – |
| OC[C@H]1O[C@@H](OCCc2ccc(O)cc2)[C@H](O)[C@@H](O)[C@@H]1O | inactive | – |
| O=C(O)c1ccccc1Cl | inactive | – |
| COC(=O)c1ccc(I)cc1S(=O)(=O)NC(=O)Nc1nc(C)nc(OC)n1 | inactive | – |
| CN1CCN(C(c2ccccc2)c2ccccc2)CC1 | inactive | – |
| C[Si](C)(CCCN)O[Si](C)(C)CCCN | inactive | – |
| C=C(C)C(=O)OCCO | inactive | – |
| COc1cc(Cl)ccc1Oc1ccc(Cl)cc1Cl | inactive | – |
| CCOC(=O)Cc1cccc2ccccc12 | inactive | – |
| CCOc1ccc(O)cc1 | inactive | – |
| O=C(O)c1ccc(-n2nc(-c3ccccc3O)nc2-c2ccccc2O)cc1 | inactive | – |
| O=C1[C@H]2CCCC[C@H]2C(=O)N1CCCCN1CCN(c2nsc3ccccc23)CC1 | inactive | – |
| C[N+]1(C)CCC(OC(=O)C(O)(c2ccccc2)C2CCCC2)C1 (stereo not given) | inactive | – |
| O=C(CS)Nc1ccccc1 | inactive | – |
